Calls of active or inactive are those of the source. The calls were made as follows: active = hit-call score of the fitted dose curve at least 0.9, where 1 is the maximum; inactive = score below 0.9.
Legend:
[1] = ATG_CRE_CIS: Attagene CIS-FACTORIAL HepG2 Assay for human cAMP Responsive Element (CRE) binding protein 3 (AID 2282926); conditions: HepG2 CRE cis-reporter, Attagene multiplexed mRNA; actives raise or lower the signal
Method in brief: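 HepG2 cells transiently transfected with cis-element-driven multiple reporter transcription units; CRE reporter mRNA measured 24 h after dosing by RT-PCR, 6-FAM labelling, HpaI digestion and capillary electrophoresis. Bidirectional fit versus DMSO baseline.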

[2] = ATG_DR4_LXR_CIS: Attagene CIS-FACTORIAL HepG2 Assay for human Liver X Receptor (LXR), DR4 submotif (AID 2282929); conditions: HepG2 Attagene DR4 cis-reporter, mRNA transcription; actives raise or lower the signal
Method in brief: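 Transiently transfected HepG2 liver cells; cis-regulated reporters; 24 h dosing. RT-PCR plus CE read-out of reporter mRNA. DMSO baseline, bidirectional curve fitting.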

[3] = ATG_AP_1_CIS: Attagene CIS-FACTORIAL HepG2 Assay for human Activator Protein 1 (AP-1) (AID 2282931); conditions: HepG2 Attagene cis-factorial AP-1 reporter mRNA; actives raise or lower the signal
Method in brief: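 We transfected HepG2 cells transiently with a set of cis-regulated reporter transcription units, dosed them for 24 h, and quantified reporter mRNA via RT-PCR and capillary electrophoresis, scoring gain or loss of signal relative to DMSO.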

[4] = ATG_AP_2_CIS: Attagene CIS-FACTORIAL HepG2 Assay for human Activator Protein 2 (AP-2) (AID 2282932); conditions: HepG2 AP-2 cis-reporter, Attagene transcription factor profiling; actives raise or lower the signal
Method in brief: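 Step one: transient transfection of HepG2 with reporter transcription units. Step two: 24 h chemical exposure. Step three: RNA extraction, RT-PCR, labelled fragment analysis by capillary electrophoresis; DMSO serves as baseline.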

[5] = biological target: Transcription factor E2F1 (Homo sapiens) (UniProt Q01094); experiment: ATG_E2F_CIS: Attagene CIS-FACTORIAL HepG2 Assay for human E2F Transcription Factor 1 (AID 2282935); conditions: HepG2 Attagene cis-reporter, E2F reporter RNA transcripts; actives raise or lower the signal
Transcription factor E2F1 (Homo sapiens), sequence (Q01094 whole entry, looked up): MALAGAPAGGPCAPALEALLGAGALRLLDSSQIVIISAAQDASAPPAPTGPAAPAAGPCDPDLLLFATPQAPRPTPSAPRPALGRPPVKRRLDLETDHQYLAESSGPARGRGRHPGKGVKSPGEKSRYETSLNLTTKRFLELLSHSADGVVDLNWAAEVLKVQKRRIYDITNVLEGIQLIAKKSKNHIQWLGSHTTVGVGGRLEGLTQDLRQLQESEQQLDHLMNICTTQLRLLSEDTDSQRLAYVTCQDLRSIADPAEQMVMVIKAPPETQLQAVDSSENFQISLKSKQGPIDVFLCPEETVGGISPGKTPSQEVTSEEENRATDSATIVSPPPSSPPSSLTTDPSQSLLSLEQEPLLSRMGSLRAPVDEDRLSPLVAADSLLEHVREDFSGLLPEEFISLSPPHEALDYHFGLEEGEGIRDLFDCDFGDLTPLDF
Method in brief: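 Total RNA from 24 h-treated, reporter-transfected HepG2 cells undergoes DNase I treatment, oligo(dT) reverse transcription, PCR and 6-FAM primer extension before capillary electrophoresis.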

[6] = ATG_M_61_CIS: Attagene CIS-FACTORIAL HepG2 Assay for M61 Transcription Factor (Internal Marker) (AID 2282937); conditions: HepG2 Attagene CIS-FACTORIAL M61 internal marker reporter; actives raise or lower the signal
Method in brief: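 Multiplexed reporter mRNA assay, HepG2 human hepatoma cells, 24 h treatment. Signal: FAM-labelled, HpaI-digested RT-PCR fragments by CE. Fit: bidirectional, baseline DMSO.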

[7] = ATG_EGR_CIS: Attagene CIS-FACTORIAL HepG2 Assay for human Early Growth Response 1 (EGR1) (AID 2282938); conditions: HepG2 Attagene CIS-FACTORIAL EGR reporter mRNA; actives raise or lower the signal
Method in brief: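 Multiplexed cis-reporter system in human hepatoma HepG2 cells, transiently transfected. Cells are dosed for 24 h; reporter transcripts are amplified, fluorescently tagged and sized by capillary electrophoresis, with DMSO as negative control.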

[8] = ATG_M_19_CIS: Attagene CIS-FACTORIAL HepG2 Assay for M19 Transcription Factor (Internal Marker) (AID 2282939); conditions: HepG2 Attagene CIS-FACTORIAL M19 internal marker reporter; actives raise or lower the signal
Method in brief: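 Transfect HepG2 with MRTU reporter library → dose chemical, 24 h → isolate total RNA, reverse-transcribe with oligo(dT) → PCR, 6-FAM label, HpaI cut (2 h, 37 C) → capillary electrophoresis. Bidirectional fit vs DMSO.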

[9] = ATG_Ets_CIS: Attagene CIS-FACTORIAL HepG2 Assay for human Erythroblast Transformation Specific (ETS) (AID 2282941); conditions: HepG2 ETS cis-reporter transcription, actives raise or lower the signal
Method in brief: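 After transient cis-reporter transfection, HepG2 cells receive test chemical for 24 h. Reporter mRNA levels, measured by RT-PCR and capillary electrophoresis fluorescence, are analysed bidirectionally relative to the DMSO baseline.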

[10] = biological target: Hepatocyte nuclear factor 3-beta (Homo sapiens) (UniProt Q9Y261); experiment: ATG_FoxA2_CIS: Attagene CIS-FACTORIAL HepG2 Assay for human Forkhead box A2 (FOXA2) (AID 2282942); conditions: HepG2 cis-reporter transcription factor activity, 24 h; actives raise or lower the signal
Hepatocyte nuclear factor 3-beta (Homo sapiens), sequence (Q9Y261 whole entry, looked up): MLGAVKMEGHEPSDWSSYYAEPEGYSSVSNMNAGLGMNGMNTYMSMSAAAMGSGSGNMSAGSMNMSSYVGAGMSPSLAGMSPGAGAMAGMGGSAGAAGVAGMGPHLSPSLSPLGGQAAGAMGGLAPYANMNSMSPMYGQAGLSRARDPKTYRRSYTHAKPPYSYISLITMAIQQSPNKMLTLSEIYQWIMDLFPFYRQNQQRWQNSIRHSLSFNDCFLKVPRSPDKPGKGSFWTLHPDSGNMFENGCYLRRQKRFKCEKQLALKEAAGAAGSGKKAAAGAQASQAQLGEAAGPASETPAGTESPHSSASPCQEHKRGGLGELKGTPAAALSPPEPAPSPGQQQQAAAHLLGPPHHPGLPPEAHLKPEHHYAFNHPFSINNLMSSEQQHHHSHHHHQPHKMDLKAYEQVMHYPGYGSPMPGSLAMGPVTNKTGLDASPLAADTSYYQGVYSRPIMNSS
Method in brief: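 Multiplexed cis-element reporter assay in transiently transfected HepG2. Twenty-four hours post-dosing, RNA was reverse-transcribed, amplified, FAM-labelled, HpaI-digested and separated by CE. Activity gain or loss relative to DMSO.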

[11] = ATG_GATA_CIS: Attagene CIS-FACTORIAL HepG2 Assay for human GATA Binding Protein (AID 2282944); conditions: HepG2 GATA cis-element reporter, Attagene multiplex mRNA; actives raise or lower the signal
Method in brief: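 Transient MRTU transfection, HepG2, 24 h compound exposure. Total RNA → oligo(dT) RT → PCR → 6-FAM primer extension → HpaI cut → CE. Bidirectional fit vs DMSO.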

[12] = ATG_GLI_CIS: Attagene CIS-FACTORIAL HepG2 Assay for human Zinc Finger Protein GLI1 (AID 2282945); conditions: HepG2, Attagene cis-factorial reporter mRNA, GLI element; actives raise or lower the signal
Method in brief: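 Bidirectional curve fits relative to DMSO, using reporter mRNA levels from RT-PCR plus capillary electrophoresis. Cells were HepG2 transiently carrying cis-regulated reporter constructs, harvested 24 h after dosing.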

[13] = ATG_ISRE_CIS: Attagene CIS-FACTORIAL HepG2 Assay for human Interferon Regulatory Factor 1 (IRF1) binding to an Interferon-Stimulated Response Element (ISRE) (AID 2282948); conditions: HepG2 ISRE cis-reporter (Attagene), mRNA transcription readout; actives raise or lower the signal
Method in brief: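 Quantitation relies on labelled RT-PCR fragments separated by capillary electrophoresis. Human HepG2 cells bearing cis-promoter reporter constructs were treated 24 h; DMSO served as baseline for bidirectional fitting.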

[14] = ATG_M_32_CIS: Attagene CIS-FACTORIAL HepG2 Assay for M32 Transcription Factor (Internal Marker) (AID 2282949); conditions: HepG2 Attagene cis-factorial M32 reporter, mRNA; actives raise or lower the signal;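 also: background control marker of the multiplexed CIS panel rather than a real target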
Method in brief: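 Internal background marker read-out: RT-PCR/capillary electrophoresis fluorescence of reporter transcripts from transiently transfected HepG2 cells after 24 h chemical exposure. Activity fitted bidirectionally relative to DMSO negative control.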

[15] = ATG_M_06_CIS: Attagene CIS-FACTORIAL HepG2 Assay for M06 Transcription Factor (Internal Marker) (AID 2282950); conditions: HepG2 Attagene CIS-FACTORIAL M06 internal marker reporter; actives raise or lower the signal
Method in brief: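 Read-out is fluorescence of labelled reporter cDNA fragments resolved by capillary electrophoresis after RT-PCR. Cells: HepG2 carrying transfected cis-promoter reporter units, treated 24 h. Gain or loss of signal fitted relative to DMSO.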

[16] = ATG_MRE_CIS: Attagene CIS-FACTORIAL HepG2 Assay for human Metal Responsive Element (MRE) (AID 2282954); conditions: HepG2 MRE cis-reporter transcription, Attagene multiplex; actives raise or lower the signal
Method in brief: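 After a 24 h chemical exposure, transiently transfected HepG2 cells yield RNA whose reporter sequences are amplified, FAM-labelled and sized by capillary electrophoresis. Curves are fitted bidirectionally relative to DMSO.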

[17] = biological target: Paired box protein Pax-6 (Homo sapiens) (UniProt P26367); experiment: ATG_Pax6_CIS: Attagene CIS-FACTORIAL HepG2 Assay for human Paired Box 6 (PAX6) (AID 2282956); conditions: HepG2 CIS-FACTORIAL PAX6 reporter transcription, RNA readout; actives raise or lower the signal
Paired box protein Pax-6 (Homo sapiens), sequence (P26367 whole entry, looked up): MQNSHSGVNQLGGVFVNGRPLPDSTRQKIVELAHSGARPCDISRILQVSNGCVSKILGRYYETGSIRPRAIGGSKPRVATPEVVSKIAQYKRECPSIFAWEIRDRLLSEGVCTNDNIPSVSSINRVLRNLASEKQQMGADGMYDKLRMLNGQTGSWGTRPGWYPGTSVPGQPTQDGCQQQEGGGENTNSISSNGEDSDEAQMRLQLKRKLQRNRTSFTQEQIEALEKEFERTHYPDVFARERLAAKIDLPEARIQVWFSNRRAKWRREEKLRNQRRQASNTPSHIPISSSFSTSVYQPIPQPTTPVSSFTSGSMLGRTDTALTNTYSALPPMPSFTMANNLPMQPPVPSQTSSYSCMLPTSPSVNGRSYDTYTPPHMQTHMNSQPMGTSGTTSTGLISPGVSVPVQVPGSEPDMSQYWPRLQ
Method in brief: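 After twenty-four hours of chemical exposure, transfected HepG2 cells are harvested for RNA. Cis-promoter reporter transcripts are amplified, fluorescently labelled and sized by capillary electrophoresis, with gain and loss of signal scored against DMSO.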

[18] = ATG_PXRE_CIS: Attagene CIS-FACTORIAL HepG2 Assay for human Pregnane X Receptor Element (PXRE) (AID 2282957); conditions: HepG2 Attagene CIS-FACTORIAL PXRE reporter, mRNA; actives raise or lower the signal
Method in brief: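 HepG2 cells transiently transfected with cis-element-driven multiplexed reporter units; after 24 h chemical exposure, reporter mRNA measured by RT-PCR, 6-FAM labelling, HpaI digestion and capillary electrophoresis. Bidirectional fitting relative to DMSO.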

[19] = biological target: Transcription factor Sp1 (Homo sapiens) (UniProt P08047); experiment: ATG_Sp1_CIS: Attagene CIS-FACTORIAL HepG2 Assay for human Specificity Protein 1 (Sp1) (AID 2282961); conditions: HepG2 Sp1 cis-reporter transcription, actives raise or lower the signal
Transcription factor Sp1 (Homo sapiens), sequence (P08047 whole entry, looked up): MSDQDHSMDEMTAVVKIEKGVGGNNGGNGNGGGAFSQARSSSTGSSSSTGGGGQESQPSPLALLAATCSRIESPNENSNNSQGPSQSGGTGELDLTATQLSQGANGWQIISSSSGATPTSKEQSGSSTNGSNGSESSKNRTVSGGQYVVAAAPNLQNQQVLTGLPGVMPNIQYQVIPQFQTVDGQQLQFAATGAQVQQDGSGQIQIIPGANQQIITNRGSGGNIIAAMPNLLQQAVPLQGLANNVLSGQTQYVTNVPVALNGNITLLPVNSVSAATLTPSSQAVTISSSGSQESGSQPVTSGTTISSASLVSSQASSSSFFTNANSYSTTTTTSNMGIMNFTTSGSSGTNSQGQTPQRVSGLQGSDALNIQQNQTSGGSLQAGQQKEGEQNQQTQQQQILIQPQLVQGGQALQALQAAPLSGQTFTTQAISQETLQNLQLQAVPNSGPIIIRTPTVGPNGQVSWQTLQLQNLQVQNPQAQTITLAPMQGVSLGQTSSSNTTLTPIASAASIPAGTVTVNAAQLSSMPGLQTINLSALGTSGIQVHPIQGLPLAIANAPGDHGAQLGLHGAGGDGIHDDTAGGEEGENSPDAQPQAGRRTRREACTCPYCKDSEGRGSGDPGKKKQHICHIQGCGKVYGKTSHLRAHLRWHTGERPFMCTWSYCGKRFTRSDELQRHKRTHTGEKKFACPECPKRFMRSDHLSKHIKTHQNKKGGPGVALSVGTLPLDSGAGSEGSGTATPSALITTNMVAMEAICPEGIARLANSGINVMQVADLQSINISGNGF
Method in brief: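 Chemicals are dosed onto HepG2 cells transfected with multiple cis-promoter reporter constructs, and after 24 h reporter RNA is reverse-transcribed, PCR-amplified and resolved by capillary electrophoresis for fluorescence quantitation; activity is scored up or down against DMSO.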

[20] = biological target: Signal transducer and activator of transcription 3 (Homo sapiens) (UniProt P40763); experiment: ATG_STAT3_CIS: Attagene CIS-FACTORIAL HepG2 Assay for human Signal Transducer and Activator of Transcription 3 (STAT3) (AID 2282963); conditions: HepG2, Attagene cis-factorial STAT3 reporter transcription; actives raise or lower the signal
Signal transducer and activator of transcription 3 (Homo sapiens), sequence (P40763 whole entry, looked up): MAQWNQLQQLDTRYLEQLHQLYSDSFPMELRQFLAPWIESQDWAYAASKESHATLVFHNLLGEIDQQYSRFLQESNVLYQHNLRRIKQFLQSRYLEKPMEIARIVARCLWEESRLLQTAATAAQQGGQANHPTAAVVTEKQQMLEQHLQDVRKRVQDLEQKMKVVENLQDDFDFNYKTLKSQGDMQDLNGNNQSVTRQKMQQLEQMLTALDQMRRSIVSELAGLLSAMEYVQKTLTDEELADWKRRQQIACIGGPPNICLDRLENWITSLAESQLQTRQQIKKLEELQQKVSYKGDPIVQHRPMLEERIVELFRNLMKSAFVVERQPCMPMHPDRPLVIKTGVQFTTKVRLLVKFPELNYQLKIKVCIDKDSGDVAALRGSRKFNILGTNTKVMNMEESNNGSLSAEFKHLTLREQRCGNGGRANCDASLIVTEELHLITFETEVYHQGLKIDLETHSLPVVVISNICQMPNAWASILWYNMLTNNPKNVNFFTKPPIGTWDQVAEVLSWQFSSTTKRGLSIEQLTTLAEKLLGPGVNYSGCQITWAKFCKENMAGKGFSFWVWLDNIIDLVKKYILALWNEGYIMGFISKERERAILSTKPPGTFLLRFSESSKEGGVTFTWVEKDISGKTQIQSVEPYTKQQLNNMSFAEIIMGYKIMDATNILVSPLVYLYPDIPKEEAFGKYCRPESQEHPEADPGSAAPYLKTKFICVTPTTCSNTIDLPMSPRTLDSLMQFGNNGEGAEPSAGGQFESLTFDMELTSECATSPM
Method in brief: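 After a 24 h compound incubation, total RNA from MRTU-transfected HepG2 cells was converted to cDNA and reporter sequences PCR-amplified, labelled and profiled by capillary electrophoresis. Gain and loss of signal were referenced to DMSO.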

Measured: AC50

O=C(CCl)c1ccccc1
inactive: [5] | [6] | [7] | [8] | [9] | [10] | [11] | [12] | [14] | [15] | [16] | [17] | [18] | [19] | [20]
active: [1] 8.31 µM | [2] 21.1 µM | [3] 59.3 µM | [4] 18.9 µM | [13] 18.8 µM

CC(O)CN(CC(C)O)CC(C)O (stereo not given)
inactive: [1] | [2] | [3] | [4] | [5] | [6] | [7] | [8] | [9] | [10] | [11] | [12] | [13] | [14] | [15] | [16] | [17] | [18] | [19] | [20]

[CH3][Sn]([Cl])([Cl])[Cl]
inactive: [1] | [2] | [3] | [4] | [5] | [6] | [7] | [8] | [9] | [10] | [11] | [12] | [13] | [14] | [15] | [16] | [17] | [18] | [19] | [20]

S=c1[nH]c2ccccc2[nH]1
inactive: [1] | [2] | [3] | [4] | [5] | [6] | [7] | [8] | [9] | [10] | [11] | [12] | [13] | [14] | [15] | [16] | [17] | [18] | [19] | [20]

CC(C)(c1cc(Cl)c(O)c(Cl)c1)c1cc(Cl)c(O)c(Cl)c1
inactive: [1] | [3] | [4] | [5] | [6] | [8] | [9] | [10] | [11] | [14] | [15] | [18] | [19] | [20]
active: [2] 33.4 µM | [7] 52.8 µM | [12] 60.7 µM | [13] 47.2 µM | [16] 58.4 µM | [17] 52.3 µM

O=P1(NCCCl)OCCCN1CCCl (stereo not given)
active: [18] 50.2 µM
inactive: [1] | [2] | [3] | [4] | [5] | [6] | [7] | [8] | [9] | [10] | [11] | [12] | [13] | [14] | [15] | [16] | [17] | [19] | [20]

O=C(O)CCl
inactive: [1] | [2] | [3] | [4] | [5] | [6] | [7] | [8] | [9] | [10] | [11] | [12] | [13] | [14] | [15] | [16] | [17] | [18] | [19] | [20]

C[C@]12CC[C@H]3[C@@H](CC[C@@]45O[C@@H]4C(O)=C(C#N)C[C@]35C)[C@@H]1CC[C@@H]2O
inactive: [1] | [2] | [3] | [4] | [5] | [6] | [8] | [9] | [10] | [11] | [12] | [14] | [15] | [19] | [20]
active: [7] 63.3 µM | [13] 100 µM | [16] 62.1 µM | [17] 44.2 µM | [18] 27.2 µM

O=[N+]([O-])C=Cc1ccccc1
inactive: [5] | [6] | [8] | [9] | [14] | [15]
active: [1] 20 µM | [2] 29.6 µM | [3] 57.7 µM | [4] 21.4 µM | [7] 14.4 µM | [10] 22.7 µM | [11] 22.1 µM | [12] 31.2 µM | [13] 27.6 µM | [16] 13.3 µM | [17] 21.1 µM | [18] 56.8 µM | [19] 21.2 µM | [20] 33.4 µM

O=C1C(Cl)=C(Cl)C(=O)C(Cl)=C1Cl
inactive: [1] | [4] | [5] | [6] | [8] | [9] | [10] | [11] | [12] | [13] | [14] | [15] | [16] | [18] | [19] | [20]
active: [2] 66.9 µM | [3] 130 µM | [7] 137 µM | [17] 132 µM
